This is an account of results in PubChem BioAssay (EPA / NIEHS).

Records with an inconclusive call do not appear. The source made the active and inactive calls. How the source made its calls, unless noted: active means hit-call score of the fitted dose curve at least 0.9, where 1 is the maximum; inactive means score below 0.9.

Experiment [1] can be described thus: ATG_NFI_CIS: Attagene CIS-FACTORIAL HepG2 Assay for human Nuclear Factor I (NFI) (AID 2282989). The following applies: HepG2 cis-regulatory reporter, NFI response element transcription; actives raise or lower the signal. The gist of the method: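 Read-out: reporter mRNA via RT-PCR plus capillary electrophoresis with fluorescence detection. Transiently transfected HepG2 (endogenous TF activity on cis promoters), 24 h compound exposure; gain or loss of signal fitted against DMSO.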

Experiment [2] deals with Myc proto-oncogene protein (Homo sapiens) (UniProt P01106). Description: ATG_Myc_CIS: Attagene CIS-FACTORIAL HepG2 Assay for human Myelocytomatosis (Myc) Proto-Oncogene Transcription Factor (AID 2282990). The settings on record: HepG2, Attagene cis-reporter transcription factor activity; actives raise or lower the signal. The gist of the method: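 Cells of the HepG2 human liver line bear multiple cis-driven reporter transcription units. Reporter mRNA after 24 h exposure is reverse-transcribed, amplified, labelled and resolved by capillary electrophoresis, with gain- or loss-of-signal fitting relative to DMSO.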
Chain of Myc proto-oncogene protein (Homo sapiens) (P01106 whole entry, looked up): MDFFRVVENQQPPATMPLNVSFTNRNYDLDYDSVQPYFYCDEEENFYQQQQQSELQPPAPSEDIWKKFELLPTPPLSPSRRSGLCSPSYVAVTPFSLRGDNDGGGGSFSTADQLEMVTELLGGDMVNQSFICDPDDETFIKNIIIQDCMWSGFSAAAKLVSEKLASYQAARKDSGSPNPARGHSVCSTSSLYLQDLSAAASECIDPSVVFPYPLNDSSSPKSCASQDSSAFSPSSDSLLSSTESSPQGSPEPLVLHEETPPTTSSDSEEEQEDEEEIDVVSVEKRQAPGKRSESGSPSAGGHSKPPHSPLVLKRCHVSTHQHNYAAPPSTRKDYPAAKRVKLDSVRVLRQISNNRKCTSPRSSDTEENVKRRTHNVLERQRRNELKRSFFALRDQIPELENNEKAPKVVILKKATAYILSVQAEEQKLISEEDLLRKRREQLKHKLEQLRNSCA

A short description of experiment [3]: ATG_NF_kB_CIS: Attagene CIS-FACTORIAL HepG2 Assay for human Nuclear Factor Kappa B (NF-kB) (AID 2282991). The settings on record: HepG2 Attagene cis-factorial NF-kB reporter mRNA; actives raise or lower the signal. The gist of the method:
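Multiplexed cis-reporter assay in transiently transfected HepG2. 24 h treatment; RNA isolated, RT-PCR, labelled fragments resolved by CE. DMSO baseline.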

A short description of experiment [4]: ATG_NRF2_ARE_CIS: Attagene CIS-FACTORIAL HepG2 Assay for human Nuclear Factor Erythroid 2 Related Factor 2 (NFR2) response to Antioxidant Response Elements (ARE) (AID 2282992).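 On AC50: reporter mRNA level measured by RT-PCR and capillary electrophoresis fluorescence.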 The following applies: HepG2 Attagene ARE/NRF2 reporter, transcription factor activity; actives raise or lower the signal. A digest of the protocol: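 Multiplexed reporter mRNA profiling in HepG2 after a 24 h chemical exposure. Curves fitted in both directions relative to DMSO negative control.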

Experiment [5] can be described thus: ATG_Oct_MLP_CIS: Attagene CIS-FACTORIAL HepG2 Assay for human Octamer-Binding Transcription Factor (Oct) (AID 2282993). The following applies: HepG2 Attagene cis-factorial Oct reporter, mRNA; actives raise or lower the signal. A digest of the protocol: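 Read-out: reporter mRNA via RT-PCR plus capillary electrophoresis of 6-FAM-labelled fragments. Transiently transfected HepG2, 24 h exposure, endogenous TF activity on cis elements. Gain or loss of signal fitted relative to DMSO.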

For experiment [6], the target named is Cellular tumor antigen p53 (Homo sapiens) (UniProt P04637). Description: ATG_p53_CIS: Attagene CIS-FACTORIAL HepG2 Assay for human p53 Transcription Factor (AID 2282994). The settings on record: HepG2 p53 cis-element reporter, Attagene mRNA; actives raise or lower the signal. The gist of the method:
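Multiplexed reporter mRNA assay in human HepG2 liver cells; cis-regulated units report endogenous factor activity. Values come from bidirectional curve fitting against DMSO negative control after 24 h treatment.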

Experiment [7] addresses human Retinoic Acid Receptor beta (RARb), RARB (gene 5915) (UniProt P10826). In words: ATG_RARb_TRANS: Attagene TRANS-FACTORIAL HepG2 Assay for human Retinoic Acid Receptor beta (AID 2283004; active means hit-call score of the fitted dose curve at least 0.9, where 1 is the maximum). The gist of the method: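 HepG2, transient MRTU transfection, NR–Gal4 chimera, 24 h treatment; RT-PCR plus CE fluorescence detection of reporter mRNA; gain of signal vs DMSO.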
Experiment [8] has as its target Peroxisome proliferator-activated receptor gamma (Homo sapiens) (UniProt P37231). In words: ATG_PPARg_TRANS: Attagene TRANS-FACTORIAL HepG2 Assay for human Peroxisome Proliferator-activated Receptor-gamma (PPARg) (AID 2283007; active means hit-call score of the fitted dose curve at least 0.9, where 1 is the maximum). The gist of the method:
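Human hepatoma HepG2, transient MRTU transfection, 24 h treatment. mRNA reporter signal by RT-PCR plus capillary electrophoresis, fluorescence detection; fitted for increase over DMSO negative control.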

Experiment [9] has as its target Nuclear receptor subfamily 1 group I member 2 (Homo sapiens) (UniProt O75469). Description: ATG_PXR_TRANS: Attagene TRANS-FACTORIAL HepG2 Assay for human Pregnane X Receptor (PXR) (AID 2283008; active means hit-call score of the fitted dose curve at least 0.9, where 1 is the maximum). The gist of the method: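 Measures mRNA induction of a GAL4-UAS-driven reporter in human HepG2 cells transiently expressing PXR fused to Gal4, following 24 h treatment. DMSO served as negative control and baseline.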

Experiment [10] has as its target human RAR-related Orphan Receptor beta (RORb), RORB (gene 6096) (UniProt Q92753). Description: ATG_RORb_TRANS: Attagene TRANS-FACTORIAL HepG2 Assay for human RAR-related Orphan Receptor beta (RORb) (AID 2283010; active means hit-call score of the fitted dose curve at least 0.9, where 1 is the maximum). A digest of the protocol:
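Readout is reporter-gene mRNA induction, detected as fluorescence after RT-PCR and capillary electrophoresis, fitted for gain of signal against DMSO controls. Transiently transfected HepG2 liver cells carrying GAL4-UAS reporter constructs were treated for 24 hours.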

Experiment [11] addresses human Retinoic Acid Receptor gamma (RARg), RARG (gene 5916) (UniProt P13631). In words: ATG_RARg_TRANS: Attagene TRANS-FACTORIAL HepG2 Assay for human Retinoic Acid Receptor gamma (RARg) (AID 2283009; active means hit-call score of the fitted dose curve at least 0.9, where 1 is the maximum). A digest of the protocol: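 Transient transfection of HepG2 with multi-reporter constructs, then 24 h chemical treatment. Total RNA isolated, reverse-transcribed, PCR-amplified, fluorescently labelled and resolved by capillary electrophoresis; activity scored as mRNA induction versus DMSO.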

Experiment [12] has as its target human Peroxisome Proliferator-activated Receptor delta (PPARd), PPARD (gene 5467) (UniProt Q03181). Description: ATG_PPARd_TRANS: Attagene TRANS-FACTORIAL HepG2 Assay for human Peroxisome Proliferator-activated Receptor delta (PPARd) (AID 2283002; active means hit-call score of the fitted dose curve at least 0.9, where 1 is the maximum). A digest of the protocol:
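Cell-based TRANS reporter: HepG2, transient MRTU transfection, 24 h exposure. Readout = reporter mRNA (RT-PCR/CE, 6-FAM). Gain-of-signal fit vs DMSO control.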

Experiment [13] in a line: BSK_3C_TissueFactor: BioMAP Diversity Plus: 3C Assay for Tissue Factor Biomarker Activity (AID 2282997). The following applies: BioMAP 3C HUVEC, tissue factor biomarker readout; actives raise or lower the signal. The gist of the method: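 Values derive from bidirectional curve fitting against DMSO of Tissue Factor ELISA signals, taken 24 h after dosing primary human umbilical vein endothelial cells.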

Experiment [14] in a line: BSK_3C_uPAR: BioMAP Diversity Plus: 3C Assay for Urokinase-type plasminogen activator receptor (uPAR) Biomarker Activity (AID 2282998). The following applies: BioMAP 3C HUVEC, uPAR biomarker ELISA; actives raise or lower the signal. A digest of the protocol:
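HUVEC primary cells; 24 h post-dose; uPAR by ELISA; gain or loss of signal fitted bidirectionally vs DMSO baseline.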
On the technique in general: ELISA stands for enzyme-linked immunosorbent assay.

Experiment [15] can be described thus: BSK_3C_VCAM1: BioMAP Diversity Plus: 3C Assay for Vascular cell adhesion molecule 1 (VCAM1) Biomarker Activity (AID 2282999). The settings on record: BioMAP 3C HUVEC, VCAM1 ELISA, cytokine-stimulated; actives raise or lower the signal. The gist of the method:
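Endothelial cells from human umbilical vein are treated with test chemical. At 24 h, VCAM-1 is measured by ELISA, and responses in either direction are fitted relative to DMSO.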

The nature of experiment [16]: BSK_4H_Eotaxin3: BioMAP Diversity Plus: 4H Assay for Eotaxin 3 Biomarker Activity (AID 2283000).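 Further: CCL26 protein level quantified by ELISA in parallel with SRB cytotoxicity check.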 The following applies: primary human endothelial cells (HUVEC); actives raise or lower the signal. The gist of the method:
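Endothelial primary cells (human umbilical vein) exposed to compound for 24 h. ELISA detection of Eotaxin-3.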

Read-out in experiment [17]: Intercellular Adhesion Molecule 1 (ICAM1), ICAM1 (gene 3383)
Description: BSK_3C_ICAM1: BioMAP Diversity Plus: 3C Assay for Intercellular Adhesion Molecule 1 (ICAM1) Biomarker Activity (AID 2283003). The following applies: primary human endothelial cells (HUVEC); actives raise or lower the signal. The gist of the method:
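ICAM-1 levels measured by ELISA after HUVEC cultures in the 3C system had been dosed for 24 h. Gain or loss of signal relative to DMSO was fitted in both directions.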

Experiment [18] is described as follows: BSK_3C_Proliferation: Cell Proliferation Assessment in the BioMAP Diversity Plus: 3C Assay (AID 2283006). The following applies: primary human endothelial cells (HUVEC). A digest of the protocol:
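Read-out is total protein by SRB absorbance at 560 nm, taken as a proxy for relative cell number. Primary human umbilical vein endothelium cultured below confluence was dosed for 48 h, TCA-fixed and SRB-stained; curves were fitted bidirectionally versus DMSO.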

The term AC50 denotes the concentration giving half of the maximal activity seen.

Chain of Cellular tumor antigen p53 (Homo sapiens) (P04637 whole entry, looked up): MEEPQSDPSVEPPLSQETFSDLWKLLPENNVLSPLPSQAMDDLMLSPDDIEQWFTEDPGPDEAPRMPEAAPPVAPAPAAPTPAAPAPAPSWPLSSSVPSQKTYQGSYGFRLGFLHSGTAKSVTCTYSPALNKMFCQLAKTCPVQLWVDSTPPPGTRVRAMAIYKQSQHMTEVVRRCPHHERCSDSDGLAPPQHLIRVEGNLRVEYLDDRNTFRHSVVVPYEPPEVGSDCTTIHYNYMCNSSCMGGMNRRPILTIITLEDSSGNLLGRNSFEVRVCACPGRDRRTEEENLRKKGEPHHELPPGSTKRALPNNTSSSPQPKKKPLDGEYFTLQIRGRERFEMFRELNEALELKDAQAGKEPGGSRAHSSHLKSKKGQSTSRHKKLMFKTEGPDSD
Chain of human Peroxisome Proliferator-activated Receptor delta (PPARd), PPARD (gene 5467) (Q03181 whole entry, looked up): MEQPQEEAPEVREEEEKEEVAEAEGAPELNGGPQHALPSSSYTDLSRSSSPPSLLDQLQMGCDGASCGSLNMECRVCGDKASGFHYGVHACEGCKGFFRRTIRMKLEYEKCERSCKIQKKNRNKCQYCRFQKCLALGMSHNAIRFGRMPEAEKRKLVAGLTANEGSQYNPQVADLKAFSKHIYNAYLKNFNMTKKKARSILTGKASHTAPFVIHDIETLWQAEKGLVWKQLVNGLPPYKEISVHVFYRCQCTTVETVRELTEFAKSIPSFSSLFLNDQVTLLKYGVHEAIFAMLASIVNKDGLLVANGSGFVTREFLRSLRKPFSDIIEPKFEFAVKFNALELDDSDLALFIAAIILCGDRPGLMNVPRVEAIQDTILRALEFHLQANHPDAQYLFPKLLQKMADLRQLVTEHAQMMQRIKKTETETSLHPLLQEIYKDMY
Chain of human Retinoic Acid Receptor gamma (RARg), RARG (gene 5916) (P13631 whole entry, looked up): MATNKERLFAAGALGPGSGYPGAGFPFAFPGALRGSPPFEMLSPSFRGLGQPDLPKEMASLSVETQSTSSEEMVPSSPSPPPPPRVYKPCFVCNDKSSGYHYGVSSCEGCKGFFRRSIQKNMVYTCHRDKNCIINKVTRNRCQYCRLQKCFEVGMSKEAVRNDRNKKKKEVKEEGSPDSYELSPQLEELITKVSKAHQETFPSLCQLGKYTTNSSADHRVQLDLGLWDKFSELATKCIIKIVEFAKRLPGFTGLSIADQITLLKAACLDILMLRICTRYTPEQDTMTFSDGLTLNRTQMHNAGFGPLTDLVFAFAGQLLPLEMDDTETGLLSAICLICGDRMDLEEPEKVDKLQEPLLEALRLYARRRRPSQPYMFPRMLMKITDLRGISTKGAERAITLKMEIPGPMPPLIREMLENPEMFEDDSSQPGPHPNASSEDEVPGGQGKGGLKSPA
Chain of Nuclear receptor subfamily 1 group I member 2 (Homo sapiens) (O75469 whole entry, looked up, the tested form may be a part): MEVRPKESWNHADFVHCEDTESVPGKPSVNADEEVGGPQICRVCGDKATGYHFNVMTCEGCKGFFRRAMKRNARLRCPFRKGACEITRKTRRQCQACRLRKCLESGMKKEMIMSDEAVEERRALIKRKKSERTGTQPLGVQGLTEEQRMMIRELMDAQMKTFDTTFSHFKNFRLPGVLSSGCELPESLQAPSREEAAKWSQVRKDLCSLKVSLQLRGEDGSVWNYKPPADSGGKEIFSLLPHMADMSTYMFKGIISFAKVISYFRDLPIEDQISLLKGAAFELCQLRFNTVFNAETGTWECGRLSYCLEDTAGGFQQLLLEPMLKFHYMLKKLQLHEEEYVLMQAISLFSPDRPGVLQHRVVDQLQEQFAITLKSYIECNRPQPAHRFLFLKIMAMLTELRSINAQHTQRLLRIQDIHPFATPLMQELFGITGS
Chain of Peroxisome proliferator-activated receptor gamma (Homo sapiens) (P37231 whole entry, looked up): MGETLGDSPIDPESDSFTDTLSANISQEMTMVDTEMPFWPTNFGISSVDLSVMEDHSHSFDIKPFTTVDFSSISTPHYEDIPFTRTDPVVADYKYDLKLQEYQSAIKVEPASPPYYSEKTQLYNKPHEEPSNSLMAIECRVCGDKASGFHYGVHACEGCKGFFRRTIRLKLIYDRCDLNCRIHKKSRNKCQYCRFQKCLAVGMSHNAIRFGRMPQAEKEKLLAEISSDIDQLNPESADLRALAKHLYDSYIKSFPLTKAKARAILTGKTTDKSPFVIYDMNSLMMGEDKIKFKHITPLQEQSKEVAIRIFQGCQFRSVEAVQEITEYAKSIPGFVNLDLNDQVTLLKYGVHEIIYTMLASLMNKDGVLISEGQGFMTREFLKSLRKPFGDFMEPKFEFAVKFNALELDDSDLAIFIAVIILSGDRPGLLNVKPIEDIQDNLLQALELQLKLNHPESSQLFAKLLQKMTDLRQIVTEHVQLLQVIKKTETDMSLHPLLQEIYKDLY
Chain of human RAR-related Orphan Receptor beta (RORb), RORB (gene 6096) (Q92753 whole entry, looked up, the tested form may be a part): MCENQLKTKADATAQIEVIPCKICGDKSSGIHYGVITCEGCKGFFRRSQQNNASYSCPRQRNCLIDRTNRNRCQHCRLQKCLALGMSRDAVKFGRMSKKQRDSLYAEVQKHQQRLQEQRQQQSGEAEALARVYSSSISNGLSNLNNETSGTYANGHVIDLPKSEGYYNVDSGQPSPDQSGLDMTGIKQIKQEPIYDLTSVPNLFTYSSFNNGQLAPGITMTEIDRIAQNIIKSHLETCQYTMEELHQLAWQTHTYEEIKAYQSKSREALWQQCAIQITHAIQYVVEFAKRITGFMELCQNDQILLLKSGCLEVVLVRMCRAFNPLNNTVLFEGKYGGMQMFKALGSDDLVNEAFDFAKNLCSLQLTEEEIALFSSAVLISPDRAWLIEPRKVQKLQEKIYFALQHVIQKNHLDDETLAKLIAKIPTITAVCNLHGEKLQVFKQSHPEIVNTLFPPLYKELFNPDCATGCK
Chain of human Retinoic Acid Receptor beta (RARb), RARB (gene 5915) (P10826 whole entry, looked up, the tested form may be a part): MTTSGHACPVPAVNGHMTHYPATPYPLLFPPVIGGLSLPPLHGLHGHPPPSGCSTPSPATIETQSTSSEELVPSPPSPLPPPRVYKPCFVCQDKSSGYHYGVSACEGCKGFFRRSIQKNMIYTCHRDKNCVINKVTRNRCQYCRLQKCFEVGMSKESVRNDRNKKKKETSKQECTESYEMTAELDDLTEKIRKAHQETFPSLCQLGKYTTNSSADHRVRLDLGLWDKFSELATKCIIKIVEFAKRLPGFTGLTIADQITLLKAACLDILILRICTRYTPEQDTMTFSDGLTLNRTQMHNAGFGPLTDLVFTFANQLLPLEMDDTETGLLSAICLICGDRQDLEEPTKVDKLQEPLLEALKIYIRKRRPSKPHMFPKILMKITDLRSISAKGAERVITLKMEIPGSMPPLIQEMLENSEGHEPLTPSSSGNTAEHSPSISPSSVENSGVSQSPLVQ

Take `CCCCC(CC)C(=O)OC(C)C` (stereo not given): the molecule was classed as inactive in experiment [1], in experiment [2], in experiment [3], in experiment [4], in [5] and in experiment [6]. In addition, the call in experiment [7], in experiment [8], in experiment [9] and in experiment [10] was inactive.
Regarding `O=CCc1ccccc1`, the molecule was called inactive in experiment [1], in experiment [2], in experiment [3], in experiment [4], in experiment [5] and in experiment [6]. Also, the molecule was classed as inactive in experiment [11] and in experiment [10]. Also, the half-maximal activity concentration (AC50) in experiment [8] is 22.9 µM (active).
`CCC(Cl)C(Cl)C(Cl)CC(Cl)C(Cl)C(C)Cl` (stereo not given): the molecule was classed as inactive in experiment [1], in experiment [2], in [3], in experiment [5], in [6] and in experiment [12]. The concentration at half-maximal activity (AC50) in experiment [4] is 43.4 µM (active); in experiment [8], 22.3 µM (active); in experiment [9] it was 1.74 µM (active).
For the molecule `CC(C)CCOC(=O)c1ccccc1`, the molecule was classed as inactive in experiment [1], in [2], in [3], in experiment [4], in experiment [5] and in experiment [6]. In addition, the result in experiment [9] was inactive.
On to `CC(C)(N=C=O)c1cccc(C(C)(C)N=C=O)c1`, for which the result in [1], in experiment [2], in [3], in experiment [5], in experiment [13] and in experiment [14] was inactive. For the same molecule, the result in experiment [15], in experiment [16], in [12], in [17] and in experiment [18] was inactive. Also, the half-maximal activity concentration (AC50) in experiment [4] was 13 µM (active); in [9] it was 11.3 µM (active).
Take `CN(C)CCOc1ccc(/C(=C(/CCCl)c2ccccc2)c2ccccc2)cc1`: the molecule was classed as inactive in experiment [1], in experiment [2], in experiment [3], in experiment [5], in [6] and in experiment [9]. Further, the molecule was classed as inactive in [11]. In addition, in experiment [4], the AC50 is 2.47 µM (active).
Regarding `Cc1c(C2(c3cc(Br)c(O)c(Br)c3C)OS(=O)(=O)c3ccccc32)cc(Br)c(O)c1Br`, the molecule was classed as inactive in [1], in experiment [2], in [3], in [5], in [6] and in experiment [12]. The call in experiment [8], in [11] and in [10] was inactive. The figures for the AC50 in [4] and in experiment [9] were 52.5 µM (active) and 13 µM (active), respectively.
Regarding `Cc1ccc(-c2ccccc2)cc1`, the molecule was called inactive in experiment [1], in [2], in experiment [3], in [4], in experiment [5] and in experiment [6]. Moreover, the molecule was called inactive in [9] and in [10].
Take `CC(C)(CO)[C@@H](O)C(=O)NCCC(=O)O`: the molecule was called inactive in experiment [1], in experiment [2], in experiment [3], in experiment [4], in [5] and in experiment [6]. Also, the molecule was called inactive in experiment [12], in [9] and in experiment [11].
For the molecule `C=C1CC[C@H](O)C/C1=C/C=C1\CCC[C@]2(C)[C@@H]([C@H](C)/C=C/[C@H](C)C(C)C)CC[C@@H]12`, the result in [1], in [2], in experiment [5], in experiment [6] and in [8] was inactive. Besides, the values for the AC50 in experiment [3], in experiment [4] and in experiment [9] were 44.5 µM (active), 27 µM (active) and 3.81 µM (active), respectively.
Consider `Cc1ccc(N)c(S(=O)(=O)O)c1`, for which the molecule was called inactive in [1], in experiment [2], in experiment [3], in [4], in experiment [5] and in [6]. For the same molecule, the outcome in experiment [8] and in [9] was inactive.
On to `CC(C)C(OC(=O)c1ccccc1)C(C)(C)COC(=O)c1ccccc1` (stereo not given), for which the result in [1], in experiment [2], in experiment [3], in [4], in experiment [5] and in [6] was inactive. The molecule was called inactive in [12], in experiment [8] and in [11]. In addition, the AC50 in [9] is 2.45 µM (active).
